The whole screen tested about 5,500 compounds, of which about 2,000 (36%) were called active. Roughly 18% stayed inconclusive and do not appear here. Cut-off read from the data, not from the text of the source: active = normalized growth mostly below about 0.91 (no sharp cut-off); inconclusive = no clear call, values can overlap the other calls; inactive = mostly above about 0.92. Some of the results follow.
Experiment: chemical genetic growth profiling, strain panel (AID 1159580);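 note: tested at 20 µM; growth read once vehicle control cultures reached saturation at 30 °C; 1 = growth at the plate median or of vehicle wells; lower values mean less growth of the strain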
Settings: growth OD

Measured: normalized growth

Cc1onc(-c2ccccc2Cl)c1C(=O)N[C@@H]1C(=O)N2[C@@H]1SC(C)(C)[C@@H]2C(=O)O
inactive: S. cerevisiae deletion strains, locus YJR066W, strain TOR1, hits give low values 0.986 | S. cerevisiae deletion strains, locus YKL009W, strain mrt4, hits give low values 1.02 | S. cerevisiae deletion strains, locus YKL068W, hits give low values 1.02 | S. cerevisiae deletion strains, locus YKL085W, strain MDH1 (second series), hits give low values 1.02 | S. cerevisiae deletion strains, locus YKL085W, strain MDH1, hits give low values 1.02 | S. cerevisiae deletion strains, locus YKL160W, strain elf1, hits give low values 1.02 | S. cerevisiae deletion strains, locus YKL190W, strain CNB1, hits give low values 1.01 | S. cerevisiae deletion strains, locus YKR001C, strain vps1, hits give low values 1.03 | S. cerevisiae deletion strains, locus YKR026C, strain gcn3, hits give low values 1.05 | S. cerevisiae deletion strains, locus YKR091W, strain srl3, hits give low values 1.02 | S. cerevisiae deletion strains, locus YLL001W, strain dnm1, hits give low values 1.02 | S. cerevisiae deletion strains, locus YLL026W, hits give low values 1.01 | S. cerevisiae deletion strains, locus YLL041C, strain sdh2, hits give low values 1.02 | S. cerevisiae deletion strains, locus YLR027C, strain aat2, hits give low values 1.01 | S. cerevisiae deletion strains, locus YLR039C, strain RIC1, hits give low values 1.02 | S. cerevisiae deletion strains, locus YLR058C, strain SHM2, hits give low values 1.02 | S. cerevisiae deletion strains, locus YLR102C, strain apc9, hits give low values 1.03 | S. cerevisiae deletion strains, locus YLR113W, strain HOG1, hits give low values 1.05 | S. cerevisiae deletion strains, locus YLR221C, strain rsa3, hits give low values 0.979 | S. cerevisiae deletion strains, locus YLR258W, strain gsy2, hits give low values 1.02 | S. cerevisiae deletion strains, locus YLR262C, strain YPT6 (second series), hits give low values 1 | S. cerevisiae deletion strains, locus YLR262C, strain YPT6, hits give low values 1.01 | S. cerevisiae deletion strains, locus YLR268W, strain sec22, hits give low values 1.04 | S. cerevisiae deletion strains, locus YLR320W, strain mms22, hits give low values 1 | S. cerevisiae deletion strains, locus YLR330W, strain CHS5, hits give low values 1.01 | S. cerevisiae deletion strains, locus YLR342W, strain FKS1 (second series), hits give low values 1.02 | S. cerevisiae deletion strains, locus YLR342W, strain FKS1, hits give low values 1.02 | S. cerevisiae deletion strains, locus YLR357W, strain rsc2, hits give low values 1.03 | S. cerevisiae deletion strains, locus YLR370C, strain arc18, hits give low values 1.02 | S. cerevisiae deletion strains, locus YLR371W, strain rom2, hits give low values 1.03 | S. cerevisiae deletion strains, locus YLR384C, strain iki3, hits give low values 1.02 | S. cerevisiae deletion strains, locus YLR418C, strain cdc73, hits give low values 1.04 | S. cerevisiae deletion strains, locus YML016C, strain PPZ1, hits give low values 1.01 | S. cerevisiae deletion strains, locus YML032C, strain rad52, hits give low values 1.01 | S. cerevisiae deletion strains, locus YML120C, strain ndi1, hits give low values 1.04 | S. cerevisiae deletion strains, locus YML124C, strain tub3, hits give low values 1.03 | S. cerevisiae deletion strains, locus YMR058W, strain fet3, hits give low values 1.04 | S. cerevisiae deletion strains, locus YMR078C, strain ctf18, hits give low values 1.04 | S. cerevisiae deletion strains, locus YMR125W, strain sto1, hits give low values 1.04 | S. cerevisiae deletion strains, locus YMR129W, hits give low values 1.01 | S. cerevisiae deletion strains, locus YMR205C, strain PFK2, hits give low values 1.04 | S. cerevisiae deletion strains, locus YMR223W, strain ubp8, hits give low values 1.02 | S. cerevisiae deletion strains, locus YMR231W, strain pep5, hits give low values 1.02 | S. cerevisiae deletion strains, locus YMR263W, strain SAP30, hits give low values 1.02 | S. cerevisiae deletion strains, locus YMR307W, strain GAS1, hits give low values 1.03 | S. cerevisiae deletion strains, locus YNL067W, strain RPL9B, hits give low values 1.02 | S. cerevisiae deletion strains, locus YNL071W, strain lat1, hits give low values 1.01 | S. cerevisiae deletion strains, locus YNL153C, strain GIM3, hits give low values 1.01 | S. cerevisiae deletion strains, locus YNL183C, strain NPR1, hits give low values 0.968 | S. cerevisiae deletion strains, locus YNL209W, strain ssb2, hits give low values 1.01 | S. cerevisiae deletion strains, locus YNL233W, strain BNI4, hits give low values 1.01 | S. cerevisiae deletion strains, locus YNL248C, strain rpa49, hits give low values 0.948 | S. cerevisiae deletion strains, locus YNL250W, strain rad50, hits give low values 1.01 | S. cerevisiae deletion strains, locus YNL271C, strain bni1, hits give low values 1.03 | S. cerevisiae deletion strains, locus YNL298W, strain CLA4, hits give low values 1.04 | S. cerevisiae deletion strains, locus YNL307C, strain MCK1, hits give low values 1.04 | S. cerevisiae deletion strains, locus YNL322C, strain KRE1 (second series), hits give low values 1.01 | S. cerevisiae deletion strains, locus YNL322C, strain KRE1, hits give low values 1 | S. cerevisiae deletion strains, locus YNR049C, strain mso1, hits give low values 1.02 | S. cerevisiae deletion strains, locus YNR052C, strain pop2, hits give low values 1.01 | S. cerevisiae deletion strains, locus YOL012C, strain htz1 1.96 | S. cerevisiae deletion strains, locus YOL147C, strain pex11, hits give low values 1.03 | S. cerevisiae deletion strains, locus YOR001W, strain rrp6, hits give low values 1.04 | S. cerevisiae deletion strains, locus YOR061W, strain CKA2, hits give low values 1.01 | S. cerevisiae deletion strains, locus YOR069W, strain VPS5, hits give low values 1.01 | S. cerevisiae deletion strains, locus YOR070C, strain gyp1, hits give low values 1.01 | S. cerevisiae deletion strains, locus YOR080W, strain dia2, hits give low values 1.03 | S. cerevisiae deletion strains, locus YOR083W, strain WHI5, hits give low values 1.03 | S. cerevisiae deletion strains, locus YOR106W, strain vam3, hits give low values 1.03 | S. cerevisiae deletion strains, locus YOR136W, strain idh2, hits give low values 1.03 | S. cerevisiae deletion strains, locus YOR144C, strain elg1, hits give low values 1.02 | S. cerevisiae deletion strains, locus YOR184W, strain ser1, hits give low values 1.03 | S. cerevisiae deletion strains, locus YOR231W, strain MKK1, hits give low values 1.01 | S. cerevisiae deletion strains, locus YOR265W, strain rbl2, hits give low values 1.02 | S. cerevisiae deletion strains, locus YOR270C, strain vph1, hits give low values 1.04 | S. cerevisiae deletion strains, locus YOR290C, strain snf2, hits give low values 1.01 | S. cerevisiae deletion strains, locus YOR316C, strain cot1, hits give low values 1.03 | S. cerevisiae deletion strains, locus YPL051W, strain arl3, hits give low values 1.02 | S. cerevisiae deletion strains, locus YPL055C, strain LGE1, hits give low values 1.03 | S. cerevisiae deletion strains, locus YPL078C, strain atp4, hits give low values 1.03 | S. cerevisiae deletion strains, locus YPL106C, strain sse1, hits give low values 1.03 | S. cerevisiae deletion strains, locus YPL240C, strain hsp82, hits give low values 1.01 | S. cerevisiae deletion strains, locus YPL241C, strain CIN2, hits give low values 1 | S. cerevisiae deletion strains, locus YPL256C, strain CLN2, hits give low values 1.01 | S. cerevisiae deletion strains, locus YPR119W, strain clb2, hits give low values 1.03 | S. cerevisiae deletion strains, locus YPR141C, strain kar3, hits give low values 1.04 | S. cerevisiae deletion strains, locus YPR163C, strain tif3, hits give low values 1.04 | S. cerevisiae deletion strains, locus YPR167C, strain met16, hits give low values 1.03 | S. cerevisiae deletion strains, strain wtn01, hits give low values 1.02 | S. cerevisiae strains, strain wild type, hits give low values 1.01

Source: PubChem BioAssay AID1159580 (chemical genetic matrix, 2015)
